In all, about 69,000 compounds went through this assay and about 8,600 (12%) showed an effect of 50% or more. For the sample, strong results were picked, then their nearest neighbours and some compounds at random.

The assay concerns Plasmodium berghei. Put plainly: Screen against P. berghei liver stage (PbLuc), transformed with Luciferase, at 10uM. Type of assay: functional, HepG2. The conditions noted are these: tested at 10 uM.
On to `O=C(C1CCCCC1)N1CCN(Cc2nc(-c3ccco3)no2)CC1`, for which the INHIBITION came out at 23.7%.
Regarding `COCCOc1ccc(CNc2cnc3ccccc3n2)cn1`, the INHIBITION is given as -43%.
Take `Cc1cccc(-c2ccc(C(=O)NCC3CCCOC3)c(=O)[nH]2)c1` (stereo not drawn): the INHIBITION was -24.2%.
Regarding `O=C(COCCOc1ccccc1)Nc1ccnn1CC1CCOC1` (stereo not drawn), the INHIBITION worked out at 69.9%.
The figure for `COCCOc1cccc(CNC(=O)CN2CCN(C)CC2C)c1` (stereo not drawn) is 17.883%; for `Cc1nc(CCNC(=O)C(N)c2c(C)n[nH]c2C)sc1C` (stereo not drawn) it is 56%.
The figure for `CCOC(=O)N1CCN(c2nc(NC)c3ccccc3n2)CC1` is 45%; for `COc1ccc(OCc2nc(C(=O)N3CC(O)C3)co2)cc1` it is 33.5%.
Take `CCS(=O)(=O)CCN1CCCC1c1noc(C)n1` (stereo not drawn): the INHIBITION is on record as 16.8%.
In the case of `Cn1ccnc1CN1CCCC1CCc1ccccc1` (stereo not drawn), the INHIBITION is -67.9%.
Turning to `NC(=O)C1CCN(c2cncc(-n3cccn3)n2)CC1`, the INHIBITION is recorded as 48.3%.
For the molecule `CC1CCC(O)(CSc2nnnn2C2CC2)CC1` (stereo not drawn), the INHIBITION is on record as -44.2%.
Take `Cc1n[nH]c(C)c1C1COCCN1C(=O)Cc1cccc(F)c1` (stereo not drawn): the INHIBITION is recorded as 16.8%.
As for `Cn1c2ncccc2c(=O)n1CC(=O)NCCc1c(F)cccc1F`, the INHIBITION is recorded as 39.6%.
Take `COc1cc(-c2cnnc(NCC3CC3)n2)cc(OC)c1OC`: the INHIBITION is recorded as 31.7%.
On to `CC(C)(C)c1n[nH]c(C2CN(C(=O)CCc3ccco3)CCO2)n1` (stereo not drawn), for which the INHIBITION is reported as 18.15%.
On to `CCCS(=O)(=O)N1CCO[C@H]2[C@H](OCc3ccccn3)CC[C@@H]21`, for which the INHIBITION is reported as 33.5%.
Consider `N#Cc1cc(F)c(NCc2ccc(F)cc2)c(F)c1`, for which the INHIBITION is recorded as 51.7%.
The figure for `CN(C)C(=O)N1C[C@H](Oc2ccccn2)[C@H]2OCCC[C@H]21` is -6.32%; for `Cc1c(NCc2cccnc2)cccc1C(=O)N1CCC(N(C)C)C1` (stereo not drawn) it is 24.4%; for `Cc1cccc(C(=O)NCc2ccc(N3CCCCC3)nc2)n1` it is 8.48%.
The figure for `Cc1cc(C2CCCN(S(=O)(=O)N(C)C)C2)ccn1` (stereo not drawn) is -20.6%.
Consider `O=S(=O)(c1cccs1)N1CCCCC1c1ccn[nH]1` (stereo not drawn), for which the INHIBITION amounted to 29.3%.
Regarding `COc1ccc(S(=O)(=O)Nc2cccnc2-n2cncn2)cc1C`, the INHIBITION was found to be 1.56%.
`Cc1ccc(S(=O)(=O)N2C[C@H]3C[C@H](NC(=O)c4ccccn4)[C@H]3C2)cc1`: the INHIBITION is listed as 92.9%.
For `Cc1nn(C)c(C)c1CC(=O)N1CCc2nnc(N(C)C)cc2C1`, the INHIBITION was determined as 42.65%.
Turning to `O=C(Nc1ccc(Cl)cn1)C1CCCN(CCc2ccncc2)C1` (stereo not drawn), the INHIBITION came to 74.4%.
On to `O=C(NCc1ccco1)[C@@]12CCO[C@@H]1CCN(CC1CCOCC1)C2`, for which the INHIBITION was 11.4%.
On to `Cn1cc(C(=O)CC2CCCN2C(=O)c2coc3ccccc23)cn1` (stereo not drawn), for which the INHIBITION was 3.15%.
Regarding `COCCC(=O)N[C@H]1CC[C@H](Nc2nccc(-c3ccncc3)n2)C1`, the INHIBITION is recorded as 61.5%.
For the molecule `CSc1ccc(NC(=O)Cn2cc(N)cn2)cc1`, the INHIBITION is -15%.
The figure for `O=C(O)c1c(-c2ccoc2)ncc2c1CCN(C1CCOC1)C2` (stereo not drawn) is 21.6%; for `CN(C)C(=O)N1C[C@H]2CC[C@@H](C1)N(Cc1nnc(C3CC3)o1)C2` it is 28%; for `Cc1ccc2c(c1)C(NC(C)C)CC21CCNCC1` (stereo not drawn) it is -46.4%.
For `CCN1CC2(CC1=O)CN(Cc1ccco1)CCN(C(=O)N(C)C)C2` (stereo not drawn), the INHIBITION came out at 5.14%.
Turning to `CC(C)c1nn(C)c(N(C)C)c1CNCc1ccc(N(C)C)nc1`, the INHIBITION is 13.5%.
For the molecule `Cc1nnc(NC(=O)NC2CCCc3c2cnn3CCO)s1` (stereo not drawn), the INHIBITION was found to be 38%.
Turning to `Cc1cc(N2CC(c3n[nH]c4nccnc34)C2)ncn1`, the INHIBITION turned out to be 18.3%.
With `CCn1ccnc1CN1CCCN(C(=O)c2ccnn2C)CC1`, the INHIBITION came to 16.45%.
The figure for `Cc1cnc(N(C)CCCc2cnn(C)c2)nc1N(C)C` is -0.996%; for `Cc1cc(C)c2cc(CNCc3ccccc3)c3nn(C)c(=O)n3c2c1` it is 73.4%.
The figure for `c1ccc(CCN2CCn3cc(Cn4cccn4)nc3C2)cc1` is 24.9%.
For the molecule `Cc1cccc(N2CCN(C(=O)NC(C)c3nncn3C)CC2)c1C` (stereo not drawn), the INHIBITION was -48.4%.
As for `COc1cc(-c2cc(-c3ccn(C)c3)nc(N)c2C#N)cc(OC)c1O`, the INHIBITION was determined as 71.2%.
With `CC(C)(C)S(=O)(=O)c1ccc(N2CCC(n3cccn3)CC2)cn1` the figure was -8.66%; with `CCC(CNC(=O)c1cccc(S(=O)(=O)NC)c1)N1CCCC1` (stereo not drawn), 18%.
As for `CCSCCC(C)N(C)C(=O)c1ccc2nncn2c1` (stereo not drawn), the INHIBITION turned out to be 34.7%.
With `CC(=O)N1CCOCC2(CN(Cc3ccc(C)o3)CCO2)C1` (stereo not drawn), the INHIBITION is recorded as 26.7%.
For the molecule `CCN(CC)Cc1ccc(C(=O)N2CCN(CC(C)O)CC2)o1` (stereo not drawn), the INHIBITION was determined as 21.5%.
With `COC(=O)CSCc1nc(-c2ccc(Cl)cc2)no1` the figure was 48.8%; with `CN(C)C(C(=O)NC1(CO)CCCC1)c1ccc(F)cc1` (stereo not drawn), 31.3%.
`CCN1CCC(CNCc2c[nH]nc2C(C)(C)C)C1` (stereo not drawn): the INHIBITION worked out at 11.4%.
Turning to `COc1cn(-c2ccccc2)nc1C(=O)NCCN1CCCC(C)C1` (stereo not drawn), the INHIBITION was 22.3%.
With `COCC(=O)N1CCC2(CCC2NC(=O)c2ccn(C)c2)CC1` (stereo not drawn), the INHIBITION turned out to be 41.6%.
The figure for `Cc1nn(-c2ccccc2)c(C)c1-c1ccnc(N2CCC(O)CC2)n1` is 20.2%; for `Cc1noc(C)c1CN1C[C@H](OCC2CC2)[C@H]2COC[C@H]21` it is -41%.
As to `Cc1ccc(C)c(-n2cc(CN3CC[C@@H](O)C3)c(-c3ccccc3)n2)c1`, the INHIBITION was 39.9%.
With `COc1cccc(CN2CCCC2c2cncc(Nc3nncs3)n2)c1` (stereo not drawn) the figure was -29.9%.
In the case of `CC(C)[C@@H]1CN(CCOc2ccccc2)C[C@H]1NS(=O)(=O)N(C)C`, the INHIBITION is 33.2%.
Turning to `Cc1nn(C)c2nc(NC3CCNCC3)sc12`, the INHIBITION amounted to 10.7%.
For `Cn1cnnc1C1CCCN(C(=O)NCc2ccccn2)C1` (stereo not drawn), the INHIBITION was 1.75%.
The figure for `O=C1CN(Cc2cnc3c(-c4ccccc4)cnn3c2)CCCN1` is 75.1%.
Take `COc1ccc2c(OCC(=O)NC(C)(C)C)ccnc2c1`: the INHIBITION was 29.6%.
In the case of `CNc1ccc(Cl)cc1C(=O)N1CCC(Cn2cc(CN)nn2)CC1`, the INHIBITION is listed as 21.2%.
As for `O=C(c1cn(CC(=O)N2CCc3[nH]cnc3C2)c2ccccc12)C1CC1`, the INHIBITION was 12.6%.
Take `CCOc1ccc2ccccc2c1CNCC1CCS(=O)(=O)C1` (stereo not drawn): the INHIBITION is 57.3%.
As for `CN(CCNC(=O)c1cccnc1)S(C)(=O)=O`, the INHIBITION is on record as 30.9%.
Consider `CN(C)C(C(=O)Nc1nccs1)c1c(F)cccc1Cl` (stereo not drawn), for which the INHIBITION was determined as 50.8%.
With `O=C([C@H]1CCCO1)N1CCc2ncnc(NC3CC3)c2CC1` the figure was 48.5%.
For the molecule `Cc1cc(C(=O)N2CCN(C)CC2)nn1CC(=O)NCc1ccccn1`, the INHIBITION amounted to 1.95%.
Consider `CCn1nc(C)cc1C(=O)NCc1cc(N(C)C)nc2ccccc12`, for which the INHIBITION is 54.4%.
The figure for `Cn1cnc2cc(C(=O)NS(=O)(=O)CC3CCCC3)ccc21` is -20.6%; for `CNC(=O)CN1CCOCC2(C1)CN(C(=O)CC(C)C)CCO2` (stereo not drawn) it is -3.52%; for `CCCN1CCN(C(=O)c2ccn(COc3ccc(F)cc3)n2)CC1` it is 2.69%.
For the molecule `c1ccc2c(N3CCOC(Cn4cccn4)C3)ncnc2c1` (stereo not drawn), the INHIBITION worked out at 4.48%.
On to `Cc1cc2c(=O)n3c(nc2s1)CCN(Cc1[nH]cnc1C)CC3`, for which the INHIBITION is 54.4%.
In the case of `CCNc1c(NC(=O)NCCOC)c(=O)oc2ccccc12`, the INHIBITION stood at 69.9%.
In the case of `CN(C)S(=O)(=O)N1C[C@@H]2CN(Cc3ccoc3)CCO[C@@H]2C1`, the INHIBITION is 23.6%.
On to `c1cc(CN2CCN3C[C@H](Oc4cncnc4)C[C@H]3C2)ccn1`, for which the INHIBITION was determined as -11.3%.
`Cc1csc(C2CCCCN2C(=O)c2cc(C)n(C)n2)n1` (stereo not drawn): the INHIBITION is on record as 17.5%.
`CC(C)CNC(=O)C1(Cc2ccccc2-c2ccccc2)CCNC1` (stereo not drawn): the INHIBITION worked out at 47.2%.
On to `O=C1COC2(CCN(Cc3cccs3)CC2)CN1c1ccsc1`, for which the INHIBITION worked out at 21.1%.
For the molecule `COC(=O)C1CN(Cc2ccn(-c3ccc(F)cc3)n2)CCO1` (stereo not drawn), the INHIBITION was found to be -173%.
With `COCCN1CCC2(CC1)CC(NCc1cncn1C)c1ccccc12` (stereo not drawn) the figure was 54.1%.
For the molecule `c1coc(CN2C[C@@H]3OCCN(CCN4CCCC4)[C@@H]3C2)c1`, the INHIBITION is reported as 36.4%.
For the molecule `Cc1cc(CN2CCc3nc(-c4ccncc4)nc(O)c3CC2)c(C)s1`, the INHIBITION is 83.3%.
With `c1csc(-c2noc(CNCCn3cccn3)n2)c1`, the INHIBITION is reported as 18.2%.
Turning to `Cc1cccc(CN(Cc2ccc(C)o2)C2CC(C)(C)NC(C)(C)C2)n1`, the INHIBITION was found to be 53.5%.
Take `COc1cc(N2CCC3(CC2)OCC(=O)NC3C)ncn1` (stereo not drawn): the INHIBITION was found to be 10.6%.
In the case of `Cc1noc(C)c1CN1CCCC1c1nnc2ccccn12` (stereo not drawn), the INHIBITION amounted to 17.5%.
The figure for `Cc1noc(C2CCCN(C(=O)c3cc(-c4ccccc4)on3)C2)n1` (stereo not drawn) is 47.7%.
For the molecule `Cc1ccc2c(n1)N(CCN(C)C)CCN(C(=O)c1ccoc1)C2`, the INHIBITION was 48.6%.
Consider `CN(Cc1ccco1)[C@@H]1CN(C(=O)c2ccnnc2)C[C@@H]2CCCO[C@@H]21`, for which the INHIBITION was determined as 18.5%.
Consider `CSc1ncccc1C(=O)N1CCCC1c1ccc(C(=O)N(C)C)s1` (stereo not drawn), for which the INHIBITION worked out at 65.2%.
`Nc1nc(Nc2ccccc2)cc(N2CCNCC2)n1`: the INHIBITION is reported as 12.5%.
Take `CCOC(=O)CSc1nnc(C(N)CC(C)C)o1` (stereo not drawn): the INHIBITION is reported as -28.4%.
On to `CC(C)N1CCC(Cc2cc(-c3ccccc3C(=O)O)ncn2)CC1`, for which the INHIBITION was 18.8%.
For `NC(=O)C1CCN(C(=O)c2cc(S(=O)(=O)N3CCCCC3)cs2)CC1`, the INHIBITION is given as 56.3%.
`CN1C(=O)C2(CCN(S(C)(=O)=O)CC2)c2cc(F)ccc21`: the INHIBITION turned out to be 17.7%.
As for `Cc1cc(N2CCC(NC(=O)C3CC3)CC2)nc(-c2ccncc2)n1`, the INHIBITION is 23.4%.
Regarding `Cc1nc(-c2cccnc2)ncc1C(=O)N1CCCC(N(C)C)CC1` (stereo not drawn), the INHIBITION was found to be 21.6%.
On to `CCNC(=O)NC(=O)CN1CCC(c2c[nH]c3ccc(OC)cc23)CC1`, for which the INHIBITION was found to be 62.6%.
For `Cc1csc(NC(=O)CN2CCC(c3ccnn3CCO)CC2)n1`, the INHIBITION worked out at 66%.
`COCCO[C@@H]1CCN(C(=O)c2ccc[nH]2)[C@H]1Cc1cnn(C)c1`: the INHIBITION is given as 33.4%.
As to `Cc1cccc(C(=O)NCc2cccnc2N(C)C)n1`, the INHIBITION was 35.6%.
Regarding `CC(C)(C)S(=O)(=O)CCNC(=O)c1ccc2ccccc2c1`, the INHIBITION was -35.8%.
As to `O=c1[nH]c2cc3c(cc2cc1CN1CCCC1c1ccccn1)CCC3` (stereo not drawn), the INHIBITION was found to be 56.5%.
Take `CCC(CC)C(=O)NS(=O)(=O)c1ccc(C#N)cc1C(F)(F)F`: the INHIBITION was found to be 11.9%.

Source of the values: ChEMBL document CHEMBL4513216, “Probing the Open Global Health Chemical Diversity Library for Multistage-Active Starting Points for Next-Generation Antimalarials” (ACS Infect Dis, 2020).
